# Assay results published in PubChem BioAssay.
# A number with no mark means an inactive call.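 Rule for the calls, unless noted: active = viability at or below 10% of carrier control in both of two separate runs; inconclusive = viability at or below 10% in only one of the two runs; inactive = the rest.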
# Target: Receptor tyrosine-protein kinase erbB-2 (Homo sapiens) (UniProt P04626)
# Test: reducers of endogenous Her2 protein level, primary screen, SKBR3 breast tumor cells, AlphaScreen, ATP viability (AID 461;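 active = Her2 level under about 52% in both replicate screens, with viability over 70% of control, limit read from the data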;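 note: lower value means less Her2 protein in the cells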)
# Settings: 18-24 h, at 10 µM, hits give low values
# Receptor tyrosine-protein kinase erbB-2 (Homo sapiens), sequence (P04626 whole entry, looked up): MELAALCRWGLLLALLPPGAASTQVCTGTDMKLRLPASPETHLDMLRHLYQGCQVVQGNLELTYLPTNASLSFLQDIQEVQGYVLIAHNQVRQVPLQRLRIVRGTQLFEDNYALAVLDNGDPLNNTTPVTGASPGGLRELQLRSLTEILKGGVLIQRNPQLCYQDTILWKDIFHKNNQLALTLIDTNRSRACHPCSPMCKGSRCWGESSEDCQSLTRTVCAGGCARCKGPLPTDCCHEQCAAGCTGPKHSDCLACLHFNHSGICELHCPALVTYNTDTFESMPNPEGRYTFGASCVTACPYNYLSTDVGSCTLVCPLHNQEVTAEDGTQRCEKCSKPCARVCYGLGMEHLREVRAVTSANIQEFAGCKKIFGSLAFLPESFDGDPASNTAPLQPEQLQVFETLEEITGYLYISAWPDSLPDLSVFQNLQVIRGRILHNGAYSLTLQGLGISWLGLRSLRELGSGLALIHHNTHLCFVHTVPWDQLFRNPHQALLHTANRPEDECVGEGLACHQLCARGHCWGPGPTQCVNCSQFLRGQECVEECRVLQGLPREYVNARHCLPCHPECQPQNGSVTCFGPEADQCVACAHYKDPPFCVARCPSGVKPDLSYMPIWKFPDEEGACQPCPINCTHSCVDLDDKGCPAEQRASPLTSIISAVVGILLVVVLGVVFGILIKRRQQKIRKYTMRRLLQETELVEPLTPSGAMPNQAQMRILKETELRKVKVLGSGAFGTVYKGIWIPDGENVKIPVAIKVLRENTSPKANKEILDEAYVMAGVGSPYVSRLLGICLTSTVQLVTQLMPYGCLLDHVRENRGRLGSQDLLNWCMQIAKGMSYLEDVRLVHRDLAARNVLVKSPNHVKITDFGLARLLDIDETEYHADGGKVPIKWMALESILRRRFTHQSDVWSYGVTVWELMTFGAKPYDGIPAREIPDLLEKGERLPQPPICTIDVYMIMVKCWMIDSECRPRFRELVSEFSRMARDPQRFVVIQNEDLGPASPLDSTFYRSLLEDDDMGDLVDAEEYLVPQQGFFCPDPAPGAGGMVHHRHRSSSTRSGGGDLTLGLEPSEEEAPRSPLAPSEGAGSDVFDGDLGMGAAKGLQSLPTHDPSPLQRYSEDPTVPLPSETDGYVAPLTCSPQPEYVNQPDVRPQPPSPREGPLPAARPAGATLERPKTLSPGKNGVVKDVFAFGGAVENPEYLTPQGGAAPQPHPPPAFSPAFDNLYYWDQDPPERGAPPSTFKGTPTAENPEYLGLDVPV
row,Compound,Her2 level
1,CN(Cc1cccs1)c1ncnc2sccc12,78.5%
2,CCOC(=O)N1CCN(C(=O)CN(c2ccc(C)cc2)S(=O)(=O)c2c(C)noc2C)CC1,94%
3,Cc1c2c(nc3nc4ccccc4n13)CC(C)(C)CC2=O,100%
4,COc1ccccc1OC(=O)c1ccc2nsnc2c1,89%
5,CCN(CCCNC(=O)c1cn(CC)c2ccc(S(=O)(=O)N(C)C)cc2c1=O)c1cccc(C)c1,74.5%
6,O=C(O)C1CC(=O)N(c2ccc(OCc3ccccc3Cl)cc2)C1 (stereo not given),92.5%
7,C=CCOc1ccc(C2C(C(=O)c3ccco3)=C(O)C(=O)N2Cc2cccnc2)cc1 (stereo not given),89.5%
8,[N-]=[N+]=CC(=O)CC(c1ccccc1)N1C(=O)c2ccccc2C1=O (stereo not given),106%
9,CCC1(c2ccc(F)cc2)NC(=O)N(CC(=O)c2ccc[nH]2)C1=O (stereo not given),117%
10,c1csc(-c2nc3nc4ccccc4nc3n2Cc2ccc3c(c2)OCO3)c1,75%
11,Cc1n[nH]c(C)c1S(=O)(=O)N1CCN(c2ccccn2)CC1,108%
12,Cn1c(=O)c2c(nc(NCCc3ccccc3)n2CC(=O)NCCc2ccccc2)n(C)c1=O,90.5%
13,Cc1cc(Br)ccc1NC(=O)CCN1C(=O)c2ccncc2C1=O,113%
14,COc1ccccc1Oc1coc2c(CN3CCN(C)CC3)c(O)ccc2c1=O,111%
15,O=C(Nc1ccccc1N1CCN(c2ccc(F)cc2)CC1)c1ccccc1,96%
16,c1ccc(Cc2ccc(OCCn3cncn3)cc2)cc1,108%
17,Cc1cccc(Nc2nc3c(c(=O)n(C)c(=O)n3C)n2Cc2ccccc2)c1,87%
18,Cc1nn(C)c(C)c1CNC(=O)c1cc2n(n1)C(C(F)(F)F)CC(c1cccs1)N2 (stereo not given),83%
19,COc1ccc(CNc2nc3nc(C)cc(C)n3n2)cc1OC,94.5%
20,CCOC(=O)c1ccc(N2C(=O)C3CC=CCC3C2=O)cc1 (stereo not given),116%

row,Compound,Her2 level
1,CC(C(=O)NCCCN1CCOCC1)n1cccc1C(=O)c1ccccc1 (stereo not given),76.5%
2,Cc1nc(NC2=NCN(CC3CCCO3)CN2)nc2ccccc12 (stereo not given),83%
3,COCCOC(=O)C1=C(N)OC2=C(C(=O)CC(C)(C)C2)C1c1cccnc1 (stereo not given),101%
4,CC(C)(C)NCc1cc2ccccc2[nH]c1=O,74.5%
5,COc1ccc(-c2noc(-c3cc(Cl)ccc3Cl)n2)cc1OC,78%
6,CCC(=O)Nc1ccc(Cl)c(NC(=O)C(C)C)c1,80%
7,COC(=O)c1cc2ccsc2n1CC(=O)Nc1cc(C)cc(C)c1,124%
8,COc1ccc(-c2nnc(SCC#N)o2)cc1,91.5%
9,Cc1nc(C)c(C(=O)C2=C(O)C(=O)N(CCN3CCOCC3)C2c2cccnc2)s1 (stereo not given),93%
10,Cc1ccc(NC(=O)CCC(=O)OCC(F)(F)C(F)F)cc1,106%
11,CN(C)c1ccc2c(c1)OC(N)=C(C#N)C2c1cccc(F)c1 (stereo not given),90.5%
12,CCN1CCN(CCCNC(=O)C2c3ccccc3C(=O)N(C)C2c2ccc(OC)cc2)CC1 (stereo not given),99%
13,Cc1oc(-c2ccc(Cl)cc2)nc1CS(=O)CC(=O)NCCCN(C)C1CCCCC1 (stereo not given),101%
14,CC(C)CCN1CC(C(=O)NCc2ccccc2)CC1=O (stereo not given),87.5%
15,CC1CCN(S(=O)(=O)c2ccc3[nH]cc(C(=O)NCCN4CCOCC4)c(=O)c3c2)CC1,104%
16,Cc1ccc(S(=O)(=O)N(C)Cc2cc3ccccc3[nH]c2=O)cc1,86.5%
17,CC(=O)N1CCN(c2ccc(S(=O)(=O)N3CCCCC3)cn2)CC1,89.5%
18,CCOC(=O)c1cnc(-n2nc(C)cc2C)nc1Nc1cccc(C(C)=O)c1,110%
19,Fc1ccc(NCc2nnc(SCc3nnc(-c4ccccc4)o3)n2CC2CCCO2)cc1 (stereo not given),109%
20,O=C1Nc2ccccc2OC1CC(=O)N1CCCC1 (stereo not given),91.5%

# Test system: not listed separately
# Test: SK-BR-3 cell growth inhibitors, pilot screen, 24 h, human (AID 572);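 note: compound exposure lasted between 18 and 24 h rather than exactly 24 h; 100% = carrier-treated control wells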
# Settings: SK-BR-3 viability, CellTiter-Glo luminescence, at 10 µM, hits give low values
row,Compound,viability
1,CN(Cc1cccs1)c1ncnc2sccc12,112%
2,CCOC(=O)N1CCN(C(=O)CN(c2ccc(C)cc2)S(=O)(=O)c2c(C)noc2C)CC1,81.5%
3,Cc1c2c(nc3nc4ccccc4n13)CC(C)(C)CC2=O,130%
4,COc1ccccc1OC(=O)c1ccc2nsnc2c1,110%
5,CCN(CCCNC(=O)c1cn(CC)c2ccc(S(=O)(=O)N(C)C)cc2c1=O)c1cccc(C)c1,98%
6,O=C(O)C1CC(=O)N(c2ccc(OCc3ccccc3Cl)cc2)C1 (stereo not given),83%
7,C=CCOc1ccc(C2C(C(=O)c3ccco3)=C(O)C(=O)N2Cc2cccnc2)cc1 (stereo not given),108%
8,[N-]=[N+]=CC(=O)CC(c1ccccc1)N1C(=O)c2ccccc2C1=O (stereo not given),93.5%
9,CCC1(c2ccc(F)cc2)NC(=O)N(CC(=O)c2ccc[nH]2)C1=O (stereo not given),110%
10,c1csc(-c2nc3nc4ccccc4nc3n2Cc2ccc3c(c2)OCO3)c1,98.5%
11,Cc1n[nH]c(C)c1S(=O)(=O)N1CCN(c2ccccn2)CC1,99.5%
12,Cn1c(=O)c2c(nc(NCCc3ccccc3)n2CC(=O)NCCc2ccccc2)n(C)c1=O,91%
13,Cc1cc(Br)ccc1NC(=O)CCN1C(=O)c2ccncc2C1=O,104%
14,COc1ccccc1Oc1coc2c(CN3CCN(C)CC3)c(O)ccc2c1=O,102%
15,O=C(Nc1ccccc1N1CCN(c2ccc(F)cc2)CC1)c1ccccc1,95%
16,c1ccc(Cc2ccc(OCCn3cncn3)cc2)cc1,84%
17,Cc1cccc(Nc2nc3c(c(=O)n(C)c(=O)n3C)n2Cc2ccccc2)c1,122%
18,Cc1nn(C)c(C)c1CNC(=O)c1cc2n(n1)C(C(F)(F)F)CC(c1cccs1)N2 (stereo not given),89.5%
19,COc1ccc(CNc2nc3nc(C)cc(C)n3n2)cc1OC,104%
20,CCOC(=O)c1ccc(N2C(=O)C3CC=CCC3C2=O)cc1 (stereo not given),112%

row,Compound,viability
1,CC(C(=O)NCCCN1CCOCC1)n1cccc1C(=O)c1ccccc1 (stereo not given),90%
2,Cc1nc(NC2=NCN(CC3CCCO3)CN2)nc2ccccc12 (stereo not given),98.5%
3,COCCOC(=O)C1=C(N)OC2=C(C(=O)CC(C)(C)C2)C1c1cccnc1 (stereo not given),76%
4,CC(C)(C)NCc1cc2ccccc2[nH]c1=O,90%
5,COc1ccc(-c2noc(-c3cc(Cl)ccc3Cl)n2)cc1OC,122%
6,CCC(=O)Nc1ccc(Cl)c(NC(=O)C(C)C)c1,97%
7,COC(=O)c1cc2ccsc2n1CC(=O)Nc1cc(C)cc(C)c1,96.5%
8,COc1ccc(-c2nnc(SCC#N)o2)cc1,104%
9,Cc1nc(C)c(C(=O)C2=C(O)C(=O)N(CCN3CCOCC3)C2c2cccnc2)s1 (stereo not given),104%
10,Cc1ccc(NC(=O)CCC(=O)OCC(F)(F)C(F)F)cc1,98%
11,CN(C)c1ccc2c(c1)OC(N)=C(C#N)C2c1cccc(F)c1 (stereo not given),92%
12,CCN1CCN(CCCNC(=O)C2c3ccccc3C(=O)N(C)C2c2ccc(OC)cc2)CC1 (stereo not given),102%
13,Cc1oc(-c2ccc(Cl)cc2)nc1CS(=O)CC(=O)NCCCN(C)C1CCCCC1 (stereo not given),91.5%
14,CC(C)CCN1CC(C(=O)NCc2ccccc2)CC1=O (stereo not given),88.5%
15,CC1CCN(S(=O)(=O)c2ccc3[nH]cc(C(=O)NCCN4CCOCC4)c(=O)c3c2)CC1,108%
16,Cc1ccc(S(=O)(=O)N(C)Cc2cc3ccccc3[nH]c2=O)cc1,114%
17,CC(=O)N1CCN(c2ccc(S(=O)(=O)N3CCCCC3)cn2)CC1,97%
18,CCOC(=O)c1cnc(-n2nc(C)cc2C)nc1Nc1cccc(C(C)=O)c1,87.5%
19,Fc1ccc(NCc2nnc(SCc3nnc(-c4ccccc4)o3)n2CC2CCCO2)cc1 (stereo not given),96.5%
20,O=C1Nc2ccccc2OC1CC(=O)N1CCCC1 (stereo not given),88.5%
